The record followed here is PubChem BioAssay (EPA / NIEHS).

Read-out in test [1]: Transforming growth factor beta 1 (TGFb1), TGFB1 (gene 7040)
The experiment in a line: BSK_KF3CT_TGFb1: BioMAP Diversity Plus: KF3CT Assay for Transforming growth factor beta 1 (TGFb1) Biomarker Activity (AID 2283072). As to conditions: primary human keratinocytes with fibroblasts; actives raise or lower the signal. The method, boiled down: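 Human keratinocyte plus foreskin fibroblast primary co-culture, dosed with chemical for 24 h. TGF-b1 quantified by ELISA. Activity fitted bidirectionally against DMSO negative control as baseline.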

Read-out in test [2]: C-C motif chemokine 2 (Homo sapiens) (UniProt P13500)
Description: BSK_KF3CT_MCP1: BioMAP Diversity Plus: KF3CT Assay for Monocyte Chemoattractant Protein 1 (MCP1/CCL2) Biomarker Activity (AID 2283073). The note with it: primary human keratinocytes with fibroblasts; actives raise or lower the signal. The method, boiled down: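 Biomarker MCP-1 is measured by ELISA in primary human keratinocytes co-cultured with foreskin fibroblasts, 24 h after chemical treatment; DMSO serves as the negative control and activity baseline.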

Read-out in test [3]: Matrix Metallopeptidase 9 (MMP9), MMP9 (gene 4318)
Description: BSK_KF3CT_MMP9: BioMAP Diversity Plus: KF3CT Assay for Matrix Metallopeptidase 9 (MMP9) Biomarker Activity (AID 2283074). The note with it: primary human keratinocytes with fibroblasts; actives raise or lower the signal. The method, boiled down: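 Human keratinocyte and foreskin fibroblast co-culture exposed to chemicals for 24 h; MMP9 biomarker measured by ELISA, bidirectional fitting relative to DMSO; cytotoxicity tracked by SRB total protein staining in parallel cultures.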

Read-out in test [4]: urokinase plasminogen activator (uPA), PLAU (gene 5328)
Description: BSK_KF3CT_uPA: BioMAP Diversity Plus: KF3CT Assay for urokinase plasminogen activator (uPA) Biomarker Activity (AID 2283075). As to conditions: primary human keratinocytes with fibroblasts; actives raise or lower the signal. In short, it runs like this: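 Primary human keratinocyte/foreskin fibroblast co-culture exposed to chemical; uPA measured by ELISA at 24 h. Bidirectional fit versus DMSO, with parallel SRB total-protein staining for cytotoxicity.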

Read-out in test [5]: CD40, CD40 (gene 958)
Description: BSK_LPS_CD40: BioMAP Diversity Plus: LPS Assay for CD40 Biomarker Activity (AID 2283076). As to conditions: primary human HUVEC with PBMC; actives raise or lower the signal. The method, boiled down:
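Using a multiplexed primary human co-culture (umbilical vein endothelium plus PBMC), CD40 was read by ELISA 24 h after dosing, with cytotoxicity tracked by sulforhodamine B staining of parallel cultures and activity fitted bidirectionally versus DMSO.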

Read-out in test [6]: E-selectin (Homo sapiens) (UniProt P16581)
Description: BSK_LPS_Eselectin: BioMAP Diversity Plus: LPS Assay for Eselectin Biomarker Activity (AID 2283077). The note with it: primary human HUVEC with PBMC; actives raise or lower the signal. The method, boiled down: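 Dose chemical onto LPS-driven HUVEC/PBMC co-culture; after 24 h, run ELISA for E-selectin; fit up- and down-going responses relative to DMSO control.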

Read-out in test [7]: Interleukin-8 (IL8), CXCL8 (gene 3576)
The experiment in a line: BSK_LPS_IL8: BioMAP Diversity Plus: LPS Assay for Interleukin-8 (IL8) Biomarker Activity (AID 2283078). As to conditions: primary human HUVEC with PBMC; actives raise or lower the signal. In short, it runs like this: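 In this LPS system, chemical-treated human umbilical vein endothelium/PBMC co-cultures were harvested at 24 h for IL-8 ELISA.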

Test [8] can be described thus: BSK_LPS_SRB: Viability Assessment in the BioMAP Diversity Plus: LPS Assay (AID 2283079).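 Further: total protein by sulforhodamine B absorbance as a cytotoxicity measure; measured one day after compound addition; fitted in both directions against DMSO so loss or gain of signal counts.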 As to conditions: primary human HUVEC with PBMC. The method, boiled down: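 Cytotoxicity endpoint in human endothelial–PBMC co-culture: 24 h exposure, then SRB (0.1%) staining, 560 nm read.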
Read-out in test [9]: Interleukin-1 alpha (IL1a), IL1A (gene 3552)
Description: BSK_LPS_IL1a: BioMAP Diversity Plus: LPS Assay for Interleukin-1 alpha (IL1a) Biomarker Activity (AID 2283080). As to conditions: primary human HUVEC with PBMC; actives raise or lower the signal. In short, it runs like this:
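Primary human HUVEC and PBMC co-culture stimulated with LPS is dosed and harvested at 24 h. Both increases and decreases in ELISA-measured IL-1a are scored relative to DMSO.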

Test [10] is described as follows: BSK_LPS_PGE2: BioMAP Diversity Plus: LPS Assay for Prostaglandin E2 (PGE2) Biomarker Activity (AID 2283082). The note with it: primary human HUVEC with PBMC; actives raise or lower the signal. In short, it runs like this:
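HUVEC plus PBMC co-culture stimulated with LPS; secreted PGE2 quantified by ELISA 24 h after chemical dosing. Activity fitted bidirectionally against DMSO as negative control and baseline; parallel SRB total-protein staining served as cytotoxicity check.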

Read-out in test [11]: Tissue Factor, F3 (gene 2152)
Description: BSK_LPS_TissueFactor: BioMAP Diversity Plus: LPS Assay for Tissue Factor Biomarker Activity (AID 2283084). As to conditions: primary human HUVEC with PBMC; actives raise or lower the signal. In short, it runs like this: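 Read-out: CD142 ELISA, 24 h. System: LPS-driven human endothelial/PBMC co-culture. Analysis: up- or down-signal fitted against DMSO.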

Read-out in test [12]: Vascular cell adhesion molecule 1 (VCAM1), VCAM1 (gene 7412)
The experiment in a line: BSK_LPS_VCAM1: BioMAP Diversity Plus: LPS Assay for Vascular cell adhesion molecule 1 (VCAM1) Biomarker Activity (AID 2283086). The note with it: primary human HUVEC with PBMC; actives raise or lower the signal. In short, it runs like this:
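Human umbilical vein endothelial cells co-cultured with peripheral blood mononuclear cells under LPS stimulation were exposed to test chemical for 24 h. VCAM-1 levels were then measured by ELISA, with bidirectional curve fitting relative to DMSO as negative control and baseline.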

Read-out in another test: CD38, CD38 (gene 952)
Description: BSK_SAg_CD38: BioMAP Diversity Plus: SAg Assay for CD38 Biomarker Activity (AID 2283087). As to conditions: primary human HUVEC with PBMC; actives raise or lower the signal. The method, boiled down:
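Fluorescence ELISA of cell-surface CD38 served as the read-out, with either increase or decrease fitted against DMSO controls. Cells were a human umbilical vein endothelium plus PBMC co-culture under SEB/TSST-1 stimulation, measured 24 h after dosing.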

Read-out in test [13]: CD40, CD40 (gene 958)
Description: BSK_SAg_CD40: BioMAP Diversity Plus: SAg Assay for CD40 Biomarker Activity (AID 2283088). As to conditions: primary human HUVEC with PBMC; actives raise or lower the signal. In short, it runs like this:
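Endpoint derived by fitting increases or decreases versus DMSO controls. CD40 is detected by fluorescence ELISA in a human vascular co-culture of endothelium and PBMC at 24 h.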

Read-out in the next test: CD69, CD69 (gene 969)
Description: BSK_SAg_CD69: BioMAP Diversity Plus: SAg Assay for CD69 Biomarker Activity (AID 2283089). As to conditions: primary human HUVEC with PBMC; actives raise or lower the signal. In short, it runs like this:
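Endothelial/PBMC co-culture; chemical added; 24 h incubation; CD69 ELISA with fluorescence detection; bidirectional fit vs DMSO.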

Read-out in test [14]: E-selectin (Homo sapiens) (UniProt P16581)
Description: BSK_SAg_Eselectin: BioMAP Diversity Plus: SAg Assay for Eselectin Biomarker Activity (AID 2283091). The note with it: primary human HUVEC with PBMC; actives raise or lower the signal. The method, boiled down:
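Endpoint values derive from bidirectional fitting relative to DMSO, using ELISA-measured E-selectin in a human vascular co-culture (umbilical vein endothelium plus PBMC) sampled 24 h after dosing.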

Read-out in test [15]: Monocyte Chemoattractant Protein-1 (MCP1), CCL2 (gene 6347)
Description: BSK_LPS_MCP1: BioMAP Diversity Plus: LPS Assay for Monocyte Chemoattractant Protein-1 (MCP1) Biomarker Activity (AID 2283081). The note with it: primary human HUVEC with PBMC; actives raise or lower the signal. The method, boiled down: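 Values derive from bidirectional fitting against DMSO of ELISA-measured MCP-1 in a human primary endothelial and mononuclear cell co-culture, 24 h after chemical addition under LPS activation.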

Read-out in test [16]: Macrophage colony-stimulating factor (MCSF), CSF1 (gene 1435)
The experiment in a line: BSK_LPS_MCSF: BioMAP Diversity Plus: LPS Assay for Macrophage colony-stimulating factor (MCSF) Biomarker Activity (AID 2283083). The note with it: primary human HUVEC with PBMC; actives raise or lower the signal. The method, boiled down: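 Bidirectional fit versus DMSO of ELISA-measured M-CSF in co-cultured human umbilical vein endothelial cells and PBMC, sampled 24 h after dosing.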

Read-out in test [17]: Tumor necrosis factor (Homo sapiens) (UniProt P01375)
The experiment in a line: BSK_LPS_TNFa: BioMAP Diversity Plus: LPS Assay for Tumour Necrosis Factor alpha (TNFa) Biomarker Activity (AID 2283085). As to conditions: primary human HUVEC with PBMC; actives raise or lower the signal. The method, boiled down:
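Human umbilical vein endothelial cells co-cultured with PBMC were exposed to test chemical and TNFa measured by ELISA 24 h after dosing. Bidirectional curve fitting was done relative to DMSO as negative control and baseline.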

Usually AC50 stands for the midpoint of the concentration-response curve, whichever way the signal moves.

Calls of active or inactive are those of the source. How the source made its calls: active means hit-call score of the fitted dose curve at least 0.9, where 1 is the maximum; inactive means score below 0.9.

Sequence of E-selectin (Homo sapiens) (P16581 whole entry, looked up): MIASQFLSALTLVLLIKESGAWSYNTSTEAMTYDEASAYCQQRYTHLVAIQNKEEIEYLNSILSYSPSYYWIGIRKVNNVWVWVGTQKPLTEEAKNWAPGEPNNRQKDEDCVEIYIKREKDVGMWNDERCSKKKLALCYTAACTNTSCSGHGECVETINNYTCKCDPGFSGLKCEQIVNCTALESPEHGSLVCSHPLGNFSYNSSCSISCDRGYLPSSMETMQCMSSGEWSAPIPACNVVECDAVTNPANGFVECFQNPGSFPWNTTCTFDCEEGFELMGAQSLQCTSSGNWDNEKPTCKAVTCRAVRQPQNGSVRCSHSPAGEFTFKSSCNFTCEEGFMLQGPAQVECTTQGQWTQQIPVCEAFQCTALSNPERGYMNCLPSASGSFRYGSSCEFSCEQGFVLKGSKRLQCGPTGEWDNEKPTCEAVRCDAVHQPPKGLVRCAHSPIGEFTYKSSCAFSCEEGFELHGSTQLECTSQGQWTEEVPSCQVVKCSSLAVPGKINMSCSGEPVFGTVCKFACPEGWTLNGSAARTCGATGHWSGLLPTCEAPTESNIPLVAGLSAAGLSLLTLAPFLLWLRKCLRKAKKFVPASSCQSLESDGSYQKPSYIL
Sequence of Tumor necrosis factor (Homo sapiens) (P01375 whole entry, looked up): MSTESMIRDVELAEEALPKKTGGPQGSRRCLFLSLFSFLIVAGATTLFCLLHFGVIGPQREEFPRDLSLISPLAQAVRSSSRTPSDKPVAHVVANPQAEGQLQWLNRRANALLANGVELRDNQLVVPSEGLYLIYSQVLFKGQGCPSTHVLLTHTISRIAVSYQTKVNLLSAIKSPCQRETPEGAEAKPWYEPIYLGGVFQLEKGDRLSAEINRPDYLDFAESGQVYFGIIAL

In the case of `CCCCOC(=O)CCCCCCCCC(=O)OCCCC`, the outcome is “inactive” in test [1]; “inactive” in test [2]; “inactive” in test [3]; “inactive” in [4]; “inactive” with CD40, CD40 (gene 958) [5]; “inactive” in [6]. Besides, the outcome in test [7], in test [8], in test [9], in test [10], in [11] and in test [12] was inactive. The outcome with CD38, CD38 (gene 952) was “inactive”; in the test with CD40, CD40 (gene 958) [13], “inactive”; with CD69, CD69 (gene 969), “inactive”; in [14] it was “inactive”.

For `O=c1[nH]cc(F)c(=O)[nH]1`, the result in test [1], in test [2], in test [3], in test [6], in [7] and in test [8] was inactive. The outcome in test [9], in test [15], in [10], in test [16], in test [11] and in [17] was inactive. For the same molecule, the outcome is “inactive” in the test with CD38, CD38 (gene 952); “inactive” with CD40, CD40 (gene 958) [13]; “inactive” with CD69, CD69 (gene 969); “inactive” in test [14]. Moreover, the half-maximal activity concentration (AC50) in the test with CD40, CD40 (gene 958) [5] was 20.4 µM (active); in test [12], 20.4 µM (active).

As to `CCCCCCCCCCCCCCCC`, the outcome in test [1] was “inactive”; in [2] it was “inactive”; in test [3], “inactive”; with CD40, CD40 (gene 958) [5], “inactive”; in test [6], “inactive”; in [7] it was “inactive”. In addition, the result in test [8], in test [9], in test [15], in [10], in test [16] and in [11] was inactive. Further, the outcome is “inactive” in test [12]; “inactive” in the test with CD38, CD38 (gene 952); “inactive” with CD40, CD40 (gene 958) [13]; “inactive” in the test with CD69, CD69 (gene 969); “inactive” in [14].

With `NCCO`, the outcome in test [1] is “inactive”; in test [2], “inactive”; in test [3], “inactive”; with CD40, CD40 (gene 958) [5], “inactive”; in [6] it was “inactive”; in test [7] it was “inactive”. Besides, the outcome in test [8], in test [9], in [15], in test [10], in test [16] and in [11] was inactive. Besides, the outcome is “inactive” in test [12]; “inactive” in the test with CD38, CD38 (gene 952); “inactive” in the test with CD40, CD40 (gene 958) [13]; “inactive” with CD69, CD69 (gene 969); “inactive” in test [14].
